# Assay outcomes deposited in PubChem by National Center for Advancing Translational Sciences (NCATS).
# Rows were chosen to be rich in hits. Some 2.6% of all compounds tested hit in one or more screens of this group.
# ClpP mod – qHTS Assay for Activators of ClpP; ATP-dependent Clp protease proteolytic subunit (Bacillus subtilis (strain 168)), P80244; AID 651965, 2013; purified B. subtilis ClpP, FRET peptide cleavage, 20 min; Potency, µM (top dose mostly 57.5 µM), for the others: at the top dose activity change, negative = active; 340,000 compounds, 1.9% hits; active = well fitted falling curve with a large enough effect; inconclusive = small, poorly fitted or top-dose-only effect; inactive = no such curve, though single readings can be large or run the other way; also: potency is read from the fitted curve at half-maximal effect; the source files actives as falling curves though it sought activators and does not explain the sign; nearly all actives have a fitted effect of over 65% in size
#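 Buffer: 100 mM Tris/HCl pH8, 100 mM KCl, 0.05% low protease BSA, 2.5% glycerol, 0.01% Tween-20. ClpP 10 microg/mL final; 20 min RT; delta FRET normalized to ADEP and DMSO controls.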
# KCNH2 WT inh – KCNH2 (human, wildtype) channel inhibition | Q12809 | U2OS, BacMam KCNH2, thallium flux FluxOr; active compounds read low | activity change, % at 1.84 µM | 340,000 compounds, 0.37% hits;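 active = maximum activity change below -70%; inconclusive = maximum activity change between -70% and -50%; inactive = maximum activity change above -50%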; also: % is scaled to controls: 0 for no effect and ±100 for the full control effect
#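 U2OS cells were transduced with wild-type KCNH2 virus (2.03 x 10^8 / mL) for 4 h at room temperature, then cultured overnight at 37 C. Thallium flux was read with FluxOr dye. Rate constants were normalized to DMSO controls.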
# p53 reactivator – re-activators of mutant p53. H1299 p53-A138V BP100-luciferase reporter, luminescence, 24 h. Potency, µM (doses to about 92.2 µM), without a hit: at the top dose activity change, positive = activation, most hits filed as activators. 320,000 compounds, 0.063% hits; active = well fitted activation curve with a large enough effect; inconclusive = small, poorly fitted or top-dose-only effect; inactive = no such curve, though single readings can be large or run the other way; also: potency is read from the fitted curve at half-maximal effect; % of control where 0% means no effect; nearly all actives have a fitted effect of over 45% in size
#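 H1299 (p53-null), stable ts p53-A138V + BP100-Luc; 1000 cells/well, Opti-MEM/10% FBS; cpd 4 pt, 1:5; 24 h, 37 deg C, 5% CO2; detection reagent 10 min RT; luminescence.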
# TRPV1 potentiator – enhances activation of the human vanilloid receptor TRPV1 | Q8NER1 | TRPV1-expressing cells, Fluo-8 calcium influx, capsaicin EC20 potentiation | potentiation, % at 8.33 µM | 320,000 compounds, 0.02% hits; in the data active = potentiation above about 80%; inconclusive = between about 30% and that limit; also: 0% is about no effect
# Target sequence (Q8NER1 whole entry, looked up): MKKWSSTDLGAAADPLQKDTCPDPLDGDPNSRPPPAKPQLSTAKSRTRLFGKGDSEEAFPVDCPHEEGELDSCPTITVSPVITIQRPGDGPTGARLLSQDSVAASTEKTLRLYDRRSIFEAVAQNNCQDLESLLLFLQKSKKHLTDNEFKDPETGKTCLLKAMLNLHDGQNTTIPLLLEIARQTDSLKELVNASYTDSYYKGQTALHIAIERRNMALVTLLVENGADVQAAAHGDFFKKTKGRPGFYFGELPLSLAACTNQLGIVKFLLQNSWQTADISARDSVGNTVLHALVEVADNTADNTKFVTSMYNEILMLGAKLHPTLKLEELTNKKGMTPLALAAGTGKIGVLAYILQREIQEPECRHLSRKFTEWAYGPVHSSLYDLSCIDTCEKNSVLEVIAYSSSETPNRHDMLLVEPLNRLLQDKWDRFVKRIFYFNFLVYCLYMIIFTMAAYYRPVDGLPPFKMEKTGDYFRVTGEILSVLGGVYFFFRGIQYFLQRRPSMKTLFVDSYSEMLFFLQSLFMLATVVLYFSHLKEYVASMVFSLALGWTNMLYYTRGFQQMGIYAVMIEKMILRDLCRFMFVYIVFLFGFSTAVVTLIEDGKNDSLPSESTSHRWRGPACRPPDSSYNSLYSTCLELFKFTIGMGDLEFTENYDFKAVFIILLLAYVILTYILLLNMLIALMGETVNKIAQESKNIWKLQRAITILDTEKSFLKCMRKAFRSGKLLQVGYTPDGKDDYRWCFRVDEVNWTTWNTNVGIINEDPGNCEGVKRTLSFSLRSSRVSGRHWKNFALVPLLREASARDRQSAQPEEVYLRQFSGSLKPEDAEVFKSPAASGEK
#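 Fluo-8 calcium influx in TRPV1-expressing cells, kinetic read (ex 480/em 520 nm). Compound added and read 3 min for agonist activity, followed by capsaicin at EC20 final and 2 min further read for enhancement.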
# KCNH2 3.1 inh – blocks the human KCNH2 3.1 channel isoform; U2OS KCNH2 3.1, thallium flux FluxOr; active compounds read low; activity change, % (tested at about 1.8 µM); 340,000 compounds, 0.95% hits;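 active = maximum activity change below -70%; inconclusive = maximum activity change from -70% to -50%; inactive = maximum activity change above -50%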;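 also: thallium influx rate constant from kinetic fluorescence after stimulation buffer; % is scaled to controls: 0 for no effect and ±100 for the full control effect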
#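 Channel expression came from 3.1 mutant virus (1.77 x 10^8 /mL) applied to suspended U2OS cells for 4 h. Flux was tracked with FluxOr dye plus Red40 quencher, and kinetic rate constants normalized to controls.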
# TRPV1 agonist – activates the human vanilloid receptor TRPV1; Q8NER1; TRPV1-expressing cells, Fluo-8 calcium influx, agonist mode; activation, % at 8.33 µM; 320,000 compounds, 0.19% hits; in the data active = activation above about 80%; inconclusive = between about 30% and that limit; also: 0% is about no effect
#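 Cells expressing TRPV1 were dye-loaded with Fluo-8 and read kinetically: 10 s baseline, 3 min after compound (agonist portion), then 2 min after EC20 capsaicin (allosteric enhancer portion). Calcium-bound dye fluorescence at 480/520 nm.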
# * marks the source's active call; other numbers are inactive results; ? = inconclusive; . = no result given.
SMILES,ClpP mod,KCNH2 WT inh,p53 reactivator,TRPV1 potentiator,KCNH2 3.1 inh,TRPV1 agonist
CCn1nc(C)cc1C(=O)N1CCCC(Nc2ccc(C(C)C)cc2)C1 (stereo not drawn),-14%,24,.,-8,17,81*
O=C(NCCN1CCN(c2ccccc2)CC1)Nc1ccc(Cl)cc1,0%,53,-3%,-21,-3,26
COc1ccc2[nH]c(=O)c(C(c3nnnn3C3CCCCC3)N3CCN(C)CC3)cc2c1 (stereo not drawn),32µM*,-8,-7%,2,-9,3
COc1cc(NC(=O)c2ccccc2F)ccc1NC(=O)c1cc2ccccc2o1,.,0,25%,-7,-71*,8
CCOC(=O)C(Cc1ccccc1)C(=O)Nc1cccc(C)c1 (stereo not drawn),-4%,-26,-1%,-15,6,85*
Cc1ccc(S(=O)(=O)N2CCC(C(=O)NCCCn3ccnc3)CC2)cc1,16µM*,-17,19%,6,-2,0
Cc1c(C)n(CC(O)CN2CCN(C)CC2)c2ccccc12 (stereo not drawn),4%,-8,-9%,6,11,0
COc1cccc(CNC(=O)c2ccc3c(c2)nc2n3CCCCC2)c1OC,-23%,.,.,.,.,.
CC1(C(=O)NC2CCCCC2)Cc2ccccc2C(=O)N1Cc1ccccc1Cl (stereo not drawn),32µM*,.,.,.,.,.
Cc1ccc(C(=O)N2CCN3C(=O)c4ccccc4C23c2ccc(Cl)cc2)cc1 (stereo not drawn),1%,-14,-6%,-4,-76*,13
CCCN(C(=O)c1cc(S(=O)(=O)N2CCCCC2)ccc1Cl)C1CCS(=O)(=O)C1 (stereo not drawn),-4%,8,-1%,-42,3,9
Cc1c(C(=O)N/N=C/c2ccc(N(C)C)cc2)[nH]c2ccc(Cl)cc12,32µM*,1,0%,-2,-2,22
CCOC(=O)C1CCCN(C(=O)Cn2nc(C)n3c(cc4c(OC)cccc43)c2=O)C1 (stereo not drawn),4%,-8,2%,10,13,-2
O=C(Nc1cccc(Cl)c1)N1CCN2C(=O)c3ccccc3C12c1ccccc1 (stereo not drawn),16µM*,2,-1%,-13,-15,22
C=C1C=C(C(F)F)n2ncc(C(=O)Nc3ccc(C(C)CC)cc3)c2N1 (stereo not drawn),.,.,.,-1,.,1
CCCOc1ccc(C2C(=O)N(C3CCCCCC3)CC(=O)N2C(C)C)cc1OC (stereo not drawn),1%,.,.,.,.,.
COC(=O)C1CCN(C(=O)COC(=O)c2n[nH]c3ccccc23)CC1,32µM*,-17,?,4,-5,-3
OCC[C@@H]1C[C@H](O)[C@@H](O)[C@]2(OCCc3ccccc32)O1,1%,7,.,-17,23,-4
Cc1cc(-c2nc3ccccc3o2)c2ccccc2n1,6%,6,6%,-3,2,11
CCNc1c(NC(=O)c2ccccc2OCC)c(=O)oc2ccccc12,-2%,.,.,.,.,.
COc1cccc(CC2(CO)CCCN(C/C=C/c3ccccc3OC)C2)c1 (stereo not drawn),-3%,-71*,-1%,5,-86*,-10
CCCCCc1nc(N)c(C#N)c(-c2ccco2)c1CCCC,25µM*,0,-2%,-8,-5,?
CCCN(C(=O)c1cc2ccc3cccnc3c2[nH]1)c1ccc(F)cc1,6%,.,.,.,.,.
COc1ccc(NC(=O)CON=CC(=O)Nc2ccc(C)cc2)c(OC)c1,1%,2,-4%,.,-3,.
CC1CCN(CCCNC(=O)COc2cc(=O)n(C)c3ccccc23)CC1,-12%,13,3%,-4,-4,2
SMILES,ClpP mod,KCNH2 WT inh,p53 reactivator,TRPV1 potentiator,KCNH2 3.1 inh,TRPV1 agonist
CCCCn1nnnc1C1(C)CCC(=O)N1Cc1ccc(C)cc1 (stereo not drawn),-3%,.,.,.,.,.
CC(C)(O)C#Cc1ccc(C(=O)NC2CCCCC2)s1,.,1,5%,2,-81*,0
Oc1cccc2c(CC(O)c3c[nH]c4ccccc34)ccnc12 (stereo not drawn),-3%,.,.,.,.,.
CCCCCCCCNc1ccc(/C=C/c2ccnc3ccccc23)cc1,1%,.,.,.,.,.
CCOC(=O)C1(CCc2ccccc2)CCN(Cc2ccc(OC)cc2)CC1,.,-136*,2%,1,-111*,8
Cc1ccnc(NC(=O)CNC(=O)c2ccc3ccccc3c2)c1,-6%,12,9%,-7,-16,8
CCc1ccc(NC(=O)[C@H](NC(=O)[C@@H]2Cc3ccccc3CN2)c2ccccc2)cc1,-6%,-88*,24%,?,14,2
CCCOc1cccc(NC(=O)OC2CCN(C)CC2)c1,25µM*,12,-9%,-19,-4,5
c1ccc(-c2ccc3ccccc3n2)cc1,0%,4,.,.,9,.
Cc1nc2cc(NC(=O)N3CCN(c4ccccn4)CC3)ccc2o1,25µM*,-1,.,15,3,-4
COc1ccc(-c2ccc(C(=O)Nc3cccc(N(C)C)c3)c3occc23)c(C)c1,28µM*,.,.,.,.,.
Cc1ccc(CSc2nnc(-c3ccc(NC(=O)CCc4ccccc4)cc3)n2C)cc1,-3%,.,.,.,.,.
CCN(CC)c1ccc(/C=C/c2ccncc2)cc1,-1%,.,.,.,.,.
Nc1ncc(CCN2CCOCC2)c(-c2ccc(F)cc2)n1,.,-121*,-2%,7,-11,-2
CCOC(=O)c1sc2ncn(CC(=O)NCC3CCCO3)c(=O)c2c1C (stereo not drawn),-2%,-4,-9%,-10,-180*,2
COCCn1c(=O)[nH]c2cc(C(=O)NCCCN3CCN(c4ccc(F)cc4)CC3)ccc2c1=O,28µM*,7,3%,10,-16,1
Cc1occc1C(=O)NN=C1C2CC3CC(C2)CC1C3,-3%,-9,13µM*,0,9,4
Cc1cc(C)n(CC(C)C(=O)O)n1 (stereo not drawn),.,2,0%,13,-9,-3
COc1ccc(CCNC(=O)CCCOc2ccc(C)cc2)cc1OC,-4%,1,-6%,-43,10,?
COCc1cc(C)nc(OCC(=O)N/N=C/c2ccco2)c1C#N,14µM*,13,0%,6,8,1
CCc1ccc(CNC(=O)c2ccc(CSc3nc4ccncc4n3Cc3ccccc3)cc2)cc1,32µM*,.,.,.,.,.
Cc1cc2nc(-c3ccc(SCC(=O)Nc4ccc(S(=O)(=O)NC5CC5)cc4)nc3)[nH]c2cc1C,8.9µM*,-3,2.8µM*,0,-13,4
CN(C)S(=O)(=O)N1CCC(Oc2cccc(C(=O)NC3CCCCC3)c2)CC1,-1%,-3,11%,-5,-8,8
COc1ccc(CN2CC[C@H]3C=CC[C@@H](C(=O)Nc4nccs4)[C@H]3C2=O)cc1OC,1%,.,.,.,.,.
